These results are taken from PubChem BioAssay (Tox21).

“And” between values parts separate entries of the source, which are not always exact repeats. Identical values can stand only once. Inconclusive results are not listed. Entries that show only a call come without a potency. Some compounds were tested as several samples or in several runs, with calls that do not always agree. The source made the active and inactive calls. The rule behind the calls is not given here.
Potency is the fitted concentration of half-maximal effect.

This assay in a line: qHTS assay to identify small molecule antagonists of the estrogen related receptor signaling pathway with the pleiotropic PPARgamma coactivator (PGC) from Tox21 10K library (AID 1224841). Note: actives are mostly falling curves and most rising ones were filed inactive; nearly all actives have a fitted effect of over 50% in size. As to conditions: PGC/ERR reporter cell line, ONE-Glo luciferase, 18 h; series mostly up to 92.4 µM; activity, negative = inhibition: at the top concentration. The text has this: U.S. Tox21 Program National Center for Advancing Translational Sciences [NCATS] NIH Chemical Genomics Center [NCGC] U.S. Environmental Protection Agency [EPA] National Institutes of Environmental Health Sciences [NIEHS] National Toxicology Program [NTP] U.S. Food and Drug Administration [FDA] Tox21 Assay Overview: Estrogen related receptors (ERRs), the first orphan nuclear receptors discovered, play an important role in the control of cellular energy metabolism. ERRs are required for high-energy production in response to the environmental challenges. The pleiotropic PPARgamma coactivator (PGC) is a major partner of ERR and a key regulator in energy homeostasis. Together they have been implicated in the etiology of metabolic disorders such as Type 2 diabetes and metabolic syndrome. ERR-alpha was also identified as an adverse marker for breast cancer progression; ERR-alpha-positive tumors have a poor prognosis. To screen and to identify environmental compounds that perturb the ERR and PGC/ERR signaling pathways could provide valuable information for potential therapeutic or preventive measures in the treatment of metabolic disease. For identifying PGC/ERR antagonists, PGC/ERR cell line (provided by NTP) has been used to screen Tox21 10K library.
Tox21 Assay Protocol Summary: The PGC/ERR cells were dispensed at 2,000 cells/5 ul/well in 1536-well white plates using a Multidrop dispenser. After the assay plates were incubated at a 37 C/5% CO2 incubator for 6 hours, 23 nL of compounds dissolved in DMSO, positive and negative controls or DMSO only was transferred to the assay plate by a pin tool. The plates were incubated at 37 C for 18 hours. 4 ul/well of One-Glo reagent was added into the assay plates using a Flying Reagent Dispenser. After 30-minute incubation at room temperature, the luminescence intensity in the plates was measured using a ViewLux plate reader.
(In general: Quantitative high-throughput screening tests each substance at several concentrations.)
Take `Cc1ccc(N=C=O)cc1N=C=O`: the Potency entry is “inactive”. In the case of `O=[N+]([O-])c1ccc(Cl)c(Cl)c1`, the “activity, negative = inhibition” value is -5.64% (inactive). `CCOc1ccc(N)cc1`: the Potency entry was “inactive”. Take `OCc1ccco1`: the Potency entry is “inactive”.

As to `O=[N+]([O-])c1cc([As](=O)(O)O)ccc1O`, the Potency entry was “inactive”.

On to `Cl[C@H]1OCCO[C@@H]1Cl`, for which the Potency entry was “inactive”. Still for that read-out and setting: as for `CNC(=O)O/N=C/C(C)(C)SC`, the entry is “inactive”; as for `COc1nc(NC(C)C)nc(NC(C)C)n1`, “inactive”; as for `O=C(O)Cc1ccccc1`, “inactive”. Still for that read-out and setting: as for `C=C(C)C(=O)OCC(CC)CCCC` (configuration not stated), the figure is 31.2 µM (active) and inactive. The same measure, in the same setting: as for `CNCC(O)c1ccc(O)cc1` (configuration not stated), the entry is “inactive”; as for `Cc1cccc(N)c1`, “inactive”.

Regarding `OC[C@@H](O)[C@H]1O[C@@H]2O[C@H](C(Cl)(Cl)Cl)O[C@@H]2[C@H]1O`, the “activity, negative = inhibition” value was 11.1% (inactive). Take `Cc1ccc(O)c(C)c1`: the Potency entry was “inactive”. Turning to `C=CC(=O)OCC(CC)CCCC` (configuration not stated), the Potency entry is “inactive”. `CN(C)NC(=O)CCC(=O)O`: the Potency entry is “inactive”.

Consider `Cc1cc(O)ccc1Cl`, for which the Potency result is “inactive”. Still for that read-out and setting: as for `Nc1nc(N)nc(NC2CC2)n1`, the entry is “inactive”; as for `C=CC#N`, “inactive”. Still for that read-out and setting: as for `[N-]=[N+]=CC(=O)OC[C@H](N)C(=O)O`, the entry is “inactive”. As to `CC(C)c1cccc(C(C)C)c1O`, the Potency result is “inactive”. Still for that read-out and setting: as for `O=C(O)c1cc(Oc2ccc(C(F)(F)F)cc2Cl)ccc1[N+](=O)[O-]`, the entry is “inactive and 68.9 µM (active)”; as for `COC(C)(C)CCCC(C)C/C=C/C(C)=C/C(=O)OC(C)C` (configuration not stated), “inactive”. Regarding `C=CCN=C=S`, the Potency entry is “inactive”. In the case of `Nc1cccc(Cl)c1`, the Potency entry is “inactive”. The same measure, in the same setting: as for `CNC(=O)O/N=C(\SC)C(=O)N(C)C`, the entry is “inactive”. On the same count and under the same terms, as for `CCNc1nc(Cl)nc(NC(C)C)n1`, the entry is “inactive”. For `CC(C)(C)C(=O)CCl`, the “activity, negative = inhibition” value was 5.91% (inactive). With `Nc1ncc([N+](=O)[O-])s1`, the Potency result was “inactive”. The same measure, in the same setting: as for `O=P1(NCCCl)OCCCN1CCCl` (configuration not stated), the entry is “inactive”; as for `OCCCCO`, “inactive”. On the same count and under the same terms, as for `COc1cc(-c2ccc(N)c(OC)c2)ccc1N`, the entry is “inactive”; as for `ClC(Cl)c1ccccc1`, “inactive”; as for `Cc1ccc(N)cc1`, “inactive”. The same measure, in the same setting: as for `COC(=O)Nc1cccc(OC(=O)Nc2cccc(C)c2)c1`, the entry is “inactive”. On to `CN(C)C(=O)Cl`, for which the Potency result is “inactive”.

For the compound `CCSC(=O)N1CCCCCC1`, the Potency result is “inactive”.
